Source: PubChem
In the library only some 19% were active in any assay of this set; here they are far more common.
Shiga inhibitor: blocks Shiga toxin action in Vero cells | 9.2% of 290,000 active | AID 2315 | Vero cells, Shiga toxin protein synthesis inhibition reporter | inhibition, % at 38.7 µM; in the data active = inhibition mostly above about 28%, no sharp cut-off; inactive = mostly below about 43%; note: 0% is about no effect
MARV entry inh: blocks Marburg virus binding to or entry into cells | Marburg virus pseudotyped entry inhibition, cell reporter | Potency, µM (titrated, usually from 37.8 µM), inactives show at the highest dose activity change, negative = inhibition, most hits filed as inhibitors | 1.8% of 300,000 active | AID 540276; calls by dose curve; tested in HEK293 cells; note: potency is the fitted concentration of half-maximal effect; % is set by controls: 0 for no effect and ±100 for the full control effect
LASV entry inh: Lassa virus entry inhibition; Lassa virus pseudotype entry inhibition, cell reporter; Potency, µM (top dose mostly 37.9 µM), for inactives: at the highest dose activity change, negative = inhibition, actives largely listed as inhibitors; 1.2% of 300,000 active; calls by dose curve; tested in HEK293 cells; note: potency is the fitted concentration of half-maximal effect; % is set by controls: 0 for no effect and ±100 for the full control effect; nearly all actives have a fitted effect of over 50% in size
CHX counter: counter-screen hit for Shiga toxin inhibitors, cycloheximide; cell reporter, cycloheximide protein synthesis inhibition counterscreen; 12% of 300,000 active; max response, %; in the data active = max response mostly above about 13%, no sharp cut-off; inactive = mostly below about 14%; note: read at 38.3 µM for the half of the compounds with a filed dose; 0% is about no effect
Pf growth 96h: P. falciparum growth inhibition at 96 hour, primary screen for plastid delayed-death inhibitors; 6.9% of 320,000 active; Potency, µM (highest dose often 28.7 µM), without a hit: at the highest dose activity change, negative = inhibition, usual class: inhibitors; P. falciparum luciferase reporter growth, 96 h; AID 504834; note: potency is the fitted concentration of half-maximal effect; % is set by controls: 0 for no effect and ±100 for the full control effect
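Erythrocytes infected with luciferase-expressing P. falciparum were dispensed at 2% hematocrit and 0.05% parasitemia (final), then incubated with compounds 96 hours at 37 C in 5% CO2. Luminescence after detection reagent addition reported growth.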
Pf growth 48h: P. falciparum growth inhibition at 48 hours (one generation) | P. falciparum luciferase growth in erythrocytes, 48 h | Potency, µM (titrated, usually from 28.7 µM), for the others: at the highest dose activity change, negative = inhibition, usual class: inhibitors | 5.9% of 310,000 active | AID 504832; note: potency is the fitted concentration of half-maximal effect; % is set by controls: 0 for no effect and ±100 for the full control effect
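Parasite viability was followed by luminescence of a genomically integrated firefly luciferase. Cultures held 0.1% parasitemia at 2% hematocrit (final), incubated under 5% CO2 at 37 C.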
* = called active by the depositor; u = inconclusive; x = no result given; [ ] = another dose, or the depositor's remark. Unless noted, calls come from the whole dose curve; as a rule, active = well fitted inhibition curve with a large enough effect; inconclusive = small, poorly fitted or top-dose-only effect, or another doubt; inactive = no such curve, though single readings can be large or run the other way.

SMILES | Shiga inhibitor | MARV entry inh | LASV entry inh | CHX counter | Pf growth 96h | Pf growth 48h
CC(C)(C)C1CCc2[nH]c3ccccc3c(=O)c2C1 (stereo not given) | 9 | -21% | u | 13 | u | 0.52µM*
O=S(=O)(NCc1ccccc1)NCc1ccccc1 | -13 | u | 6%[46.1 µM] | -2 | 2% | 24%
CCOC(=O)c1ccc([N+](=O)[O-])c(CS(=O)(=O)c2ccc(Cl)cc2)c1 | -9 | x | x | -4 | 10% | 4%
O=C(NCc1nc(-c2ccccc2)no1)c1ccc(Br)o1 | -17 | 1% | 3% | -1 | u | -3%
CCOc1ccc2[nH]c(=O)c(CN(Cc3ccc(F)cc3)C(=O)N3CCCC3)cc2c1 | -2 | 14%[46.1 µM] | 3% | 2 | 395% | -13%
COc1ccc(NC(=S)Nc2cccnc2)c(OC)c1 | -9 | x | x | -3 | 15µM* | 14%
Cc1cc(C)cc(OCC(=O)Nc2ccc(CN3CCCCC3)cc2)c1 | -10 | u | -2% | 16 | u | 12µM*
O=S(=O)(Cc1cccc(F)c1)c1c[nH]c2ccccc12 | -7 | x | x | -4 | u | x
Cc1ccc(S(=O)(=O)N2CCCC2C(=O)Nc2ccc(O)cc2)cc1 (stereo not given) | -8 | 0% | -14% | -5 | 5.2µM* | -21%
O=C(Nc1ccccc1)Nc1csc2ccccc12 | 148* | -1%[46.1 µM] | -10% | 51* | u | u
CC1CC(C)CN(c2ncc3c(n2)CC(c2ccc(Cl)cc2)CC3=O)C1 (stereo not given) | 3 | 10% | -17% | -1 | x | 18%
Cc1nc(-n2nnc3ccccc32)c2c3c(sc2n1)CCCC3 | 29 | -18% | 1% | 1 | 3%[5.75 µM] | -8%
NS(=O)(=O)c1ccc(CCNC(=O)C2CCC(CNS(=O)(=O)c3ccc(Br)s3)CC2)cc1 (stereo not given) | -11 | u | -8% | -7 | 4% | u
Cc1ccc2cc3cc(C(=O)NCCCN4CCCC4=O)oc3nc2c1 | 4 | -1%[46.1 µM] | 17%[46.1 µM] | 9 | u | 2.6µM*
Cc1ccnc(NC(=O)CCCOc2ccc(Cl)cc2C)c1 | -14 | x | x | -3 | 0% | -3%
Cc1ccccc1/C=C/C12NC(=O)CN1c1ccccc1C2(C)C (stereo not given) | 63 | -4% | -2% | 24* | u | u
Cc1cc(C)c(C#N)c(SCCS(=O)(=O)Cc2ccccc2)n1 | 8 | -13% | 10% | -2 | x | 10%
CCOC(=O)C(C)Sc1nc(=O)n2cc(C)ccc2n1 (stereo not given) | 23 | 15%[46.1 µM] | 0% | 13 | u | 8%
CSC(=NNC(=O)c1ccccc1O)SC | 23 | 16% | 13% | 8 | -24% | x
COc1cccc(C(=O)COc2ccc3ccc(=O)oc3c2)c1 | -3 | x | x | 7 | 4% | 16%
c1ccc(CCn2nnnc2C(c2cccnc2)N2CCOCC2)cc1 (stereo not given) | -9 | 17% | u | 5 | 2.6µM* | -14%
O=C(COC(=O)c1cc(Cl)ccc1O)Nc1ccc2c(c1)OCCO2 | x | x | x | x | -15% | -19%
COC(=O)Cn1cnc2c(cnn2-c2ccccc2)c1=O | 22 | x | x | 16* | u | 15%
CCc1nnc(NS(=O)(=O)c2ccc(NCc3ccccc3O)cc2)s1 | -4 | 15% | 5% | -2 | 3.3µM* | 18%
Cc1cccc(OCC(=O)NNC(=O)CCN2CCN(c3ccccc3)CC2)c1C | x | -38%[46.1 µM] | -18%[46.1 µM] | x | x | x
SMILES | Shiga inhibitor | MARV entry inh | LASV entry inh | CHX counter | Pf growth 96h | Pf growth 48h
O=C1C[C@H]2[C@H](CO)[C@@H](OC(=O)c3ccc(-c4ccccc4)cc3)C[C@H]2O1 | 109* | u | 6%[46.1 µM] | 50* | 52% | 87%
CCc1ccc(C(=O)NCc2cccs2)s1 | 89* | 0% | 21% | 37* | x | 73%
CC[C@]1(c2ccccc2)C(=O)N(C(=O)OC)N1C(=O)OC | -2 | x | x | 10 | 31% | 34%
Cc1ccc(N2C(=O)NC(=O)C(CCc3ccccn3)(Cc3ccc(F)cc3)C2=O)cc1 (stereo not given) | -18 | -13%[46.1 µM] | -2% | -3 | u | 12%
CCCn1nnc(NC(=O)Cc2ccccc2)n1 | -26 | -22% | 13% | -3 | 38% | 9%
CC(Oc1ccc(F)cc1)C(=O)Nc1ccc2ccccc2c1 (stereo not given) | 10 | 12µM* | u | 11 | 35% | x
O=C(Nc1ccc(Cl)cc1)NC1CCCCC1 | 100 | -18% | -28% | 38* | 374% | 48%
C/C(N)=C(/C#N)C(=O)COC(=O)c1cc(S(=O)(=O)N2CCCCC2)ccc1C | -9 | 11% | u | 1 | u | u
O=C(COC(=O)CN1C(=O)c2ccccc2C1=O)Nc1ccccc1[N+](=O)[O-] | x | x | x | x | -7% | 5%
CCN(C(=O)Cn1c(=O)oc2cc(Cl)ccc21)c1cccc(C(F)(F)F)c1 | x | -6%[46.1 µM] | 19%[46.1 µM] | x | x | x
COc1ccc(-c2cc(C(=O)Nc3cccc(S(=O)(=O)NCc4ccco4)c3)c3ccccc3n2)cc1OC | 41 | x | x | 21* | u | 2.1µM*
Cc1c(N)cccc1-c1nc2ccccc2[nH]1 | 39* | -9% | u | 52* | -23% | 271%
COc1ccc(/C=C2\CCCC3C2=NN(C(=O)c2ccco2)C3c2ccc(OC)c(OC)c2)cc1OC (stereo not given) | 4 | u | u | 7 | u | u
Cc1ccccc1NCCC(=O)Nc1ccc(F)cc1 | 38 | -9%[46.1 µM] | -10%[46.1 µM] | 16* | 48% | 24%
CCCOc1ccc2[nH]cc(C(=O)O)c(=O)c2c1 | -2 | 28% | 12% | -4 | 15µM* | 9%
CC(CCN1CCC(n2nccc2NC(=O)c2ccccc2Cl)CC1)c1ccccc1 (stereo not given) | 11 | x | x | -5 | -19% | -28%
Fc1ccc(OCc2nc(-c3ccc(Br)o3)no2)c(F)c1 | 62* | x | x | 18* | u | x
COc1ccc(CCc2nnc(CCC(=O)N(C)Cc3ccncc3C)o2)cc1 | 70* | x | x | 22* | u | 27%
COc1ccc(-n2nc(C(=O)Nc3cccc(Cl)c3)c3c4ccccc4n(C)c3c2=O)cc1Cl | x | 25%[46.1 µM] | u | x | x | x
COc1cc2[nH]c(=S)nc(NCc3ccc(Cl)cc3)c2cc1OC | 18 | x | x | 5 | u | 12µM*
OC1CCN(Cc2cn(Cc3ccccc3)nc2-c2cc3ccccc3o2)CC1 | 9 | u | -1% | -3 | -24% | 13µM*
CC(=O)Nc1c([N+](=O)[O-])cc(C)c(Cl)c1[N+](=O)[O-] | -6 | u | -17%[46.1 µM] | 8 | -8% | u
